These results are taken from the supplement of paper PMC7669877.

± gives the uncertainty stated by the source.

The assay concerns Candidatus Liberibacter solanacearum in potato hairy roots. The assay is described as follows: relative CLso titer (% of untreated control); higher = less inhibition of bacterial titer. Conditions: 10 µM; 72 h. The method, then:
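Primary screen of ~220 Spectrum collection (MicroSource) compounds at 10 µM (0.1% DMSO) on Candidatus Liberibacter solanacearum-infected potato hairy roots in multi-well plates (Gamborg B-5 medium, vacuum infiltrated, 21 °C, dark, 72 h). CLso titer was measured by qPCR of 16S rDNA normalised to potato RPL2 (2^-ddCq), pairwise-standardised against untreated controls, averaged over two biological replicates and expressed as % of untreated.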
Take `Clc1ccc(CSC(Cn2ccnc2)c2ccc(Cl)cc2Cl)cc1` (stereo not given): the “relative CLso titer” value was 111 ± 31%.
`CN(C)CC[C@@H](c1ccc(Cl)cc1)c1ccccn1`: the “relative CLso titer” value came to 48.1 ± 3.8%.
In the case of `C[C@H](CCC(=O)O)[C@H]1CC[C@H]2[C@@H]3C(=O)C[C@@H]4CC(=O)CC[C@]4(C)[C@H]3CC(=O)[C@]12C`, the “relative CLso titer” value was 212 ± 78%.
Regarding `CN1CCN(CC(=O)N2c3ccccc3C(=O)Nc3cccnc32)CC1`, the “relative CLso titer” value is 56.9 ± 5.4%.
Turning to `CCOC(=O)[C@H](CCc1ccccc1)N[C@@H](C)C(=O)N1CCC[C@H]1C(=O)O`, the “relative CLso titer” value was 135 ± 34%.
The value for `Nc1ccc(S(=O)(=O)Nc2ccc(Cl)nn2)cc1` was 52.4 ± 4.8%; that for `COc1ccc(NS(=O)(=O)c2ccc(N)cc2)nn1` was 116.5 ± 0.47%; that for `CCCC(C(=O)OCCN(CC)CC)(c1ccccc1)c1ccccc1` was 112 ± 16%.
With `COc1ccc(CNc2nc(N3CCC[C@H]3CO)ncc2C(=O)NCc2ncccn2)cc1Cl`, the “relative CLso titer” value worked out at 110 ± 46%.
For the compound `CCCCCCCCNC(C)C(O)c1ccc(SC(C)C)cc1` (stereo not given), the “relative CLso titer” value worked out at 80.3 ± 5.9%.
As for `CNC(=C[N+](=O)[O-])NCCSCc1ccc(CN(C)C)o1`, the “relative CLso titer” value is 109 ± 2.3%.
In the case of `C#C[C@]1(OC(C)=O)CC[C@H]2[C@@H]3CCC4=CC(=NO)CC[C@@H]4[C@H]3CC[C@@]21CC` (mixture of isomers), the “relative CLso titer” value was determined as 64.9 ± 10%.
For `O=C1c2cccc(O)c2C(=O)c2c(O)cccc21`, the “relative CLso titer” value was determined as 82.5 ± 46%.
Consider `C[C@@H]1C[C@H]2[C@@H]3C[C@H](F)C4=CC(=O)C=C[C@]4(C)[C@@]3(F)[C@@H](O)C[C@]2(C)[C@@]1(OC(=O)c1ccco1)C(=O)SCF`, for which the “relative CLso titer” value was determined as 92.9 ± 10%.
As to `CC(=O)Oc1cc2c(s1)CCN(C(C(=O)C1CC1)c1ccccc1F)C2` (stereo not given), the “relative CLso titer” value came to 55.4 ± 2.9%.
For the compound `CN(C)[C@@H]1C(O)=C(C(N)=O)C(=O)[C@@]2(O)C(O)=C3C(=O)c4c(O)ccc(Cl)c4[C@@](C)(O)[C@H]3C[C@@H]12`, the “relative CLso titer” value was found to be 35.8 ± 4.5%.
With `CCC1(C)CC(=O)NC1=O` (stereo not given), the “relative CLso titer” value came to 119.65 ± 0.011%.
Consider `Nc1ccc(C(=O)O)c(O)c1`, for which the “relative CLso titer” value was 73 ± 16%.
`O=C(Oc1ccccc1C(=O)O)c1ccccc1O`: the “relative CLso titer” value turned out to be 124 ± 42%.
With `CN(C)c1cnccn1` the figure was 120 ± 27%; with `CCCCOc1ccc(OCCCN2CCOCC2)cc1`, 106 ± 37%.
In the case of `Cc1ccc(S(=O)(=O)NC(=O)NN2CCCCCC2)cc1`, the “relative CLso titer” value was 83.2 ± 12%.
In the case of `CCN(CC)C(=S)SSC(=S)N(CC)CC`, the “relative CLso titer” value is 82.7 ± 6%.
In the case of `COC(=O)Nc1nc2cc(C(=O)c3cccs3)ccc2[nH]1`, the “relative CLso titer” value is 79.7 ± 6.4%.
The value for `CC(NCCc1ccc(O)cc1)C(O)c1ccc(O)cc1` (stereo not given) was 82.6 ± 20%.
In the case of `CCC(=O)O[C@H]1[C@H](O[C@@H]2[C@@H](C)[C@H](O[C@H]3C[C@@](C)(OC)[C@@H](O)[C@H](C)O3)[C@@H](C)C(=O)O[C@H](CC)[C@@](C)(O)[C@H](O)[C@@H](C)C(=O)[C@H](C)C[C@@]2(C)O)O[C@H](C)C[C@@H]1N(C)C`, the “relative CLso titer” value is 108 ± 26%.
With `N=C(NCCCCCCNC(=N)NC(=N)Nc1ccc(Cl)cc1)NC(=N)Nc1ccc(Cl)cc1` the figure was 89.5 ± 36%; with `CC(C)(Oc1ccc(CCNC(=O)c2ccc(Cl)cc2)cc1)C(=O)O`, 153 ± 64%.
As for `NCCc1ccc(O)c(O)c1`, the “relative CLso titer” value was 117 ± 26%.
Consider `C[C@]12CC[C@@H]3c4ccc(O)cc4CC[C@H]3[C@@H]1CC[C@@H]2OC(=O)CCC1CCCC1`, for which the “relative CLso titer” value worked out at 150 ± 44%.
Take `COC(=O)Nc1nc2cc(C(=O)c3ccccc3)ccc2[nH]1`: the “relative CLso titer” value was 84 ± 10%.
With `CN1CCN(C(c2ccccc2)c2ccccc2)CC1` the figure was 105 ± 31%.
With `N[C@@H]1CONC1=O` the figure was 177 ± 11%.
The value for `COc1cc(NS(=O)(=O)c2ccc(N)cc2)ncn1` was 60.3 ± 11%.
For the compound `C1CCN2C[C@@H]3C[C@@H](CN4CCCC[C@@H]34)[C@H]2C1`, the “relative CLso titer” value was 93.9 ± 8%.
`COc1ccc([C@H]2COc3c(ccc(O)c3OC)C2)c(OC)c1O`: the “relative CLso titer” value is 35.5 ± 2.5%.
As to `CN(C)CCOC(=O)C(c1ccccc1)C1(O)CCCC1` (stereo not given), the “relative CLso titer” value amounted to 23.4 ± 4.1%.
Take `CCOc1ccc(Cc2cc([C@@H]3O[C@H](CO)[C@@H](O)[C@H](O)[C@H]3O)ccc2Cl)cc1`: the “relative CLso titer” value was determined as 99 ± 3%.
Turning to `CC(C)CCCC(C)N` (stereo not given), the “relative CLso titer” value is 93.3 ± 14%.
As to `CC(=O)OCC(=O)[C@@]1(O)CC[C@H]2[C@@H]3CCC4=CC(=O)CC[C@]4(C)[C@H]3C(=O)C[C@@]21C`, the “relative CLso titer” value was found to be 27.6 ± 3%.
